# Inconclusive results are not listed. Calls of active or inactive are those of the source. Calls follow the shape of the full dose curve.
# Target: 5-hydroxytryptamine receptor 2A (Homo sapiens) (UniProt P28223)
# Assay: 5-hydroxytryptamine receptor 2A (HTR2A) small molecule agonists, cell-based qHTS assay (AID 1963587); also: nearly all actives have a fitted effect of over 30% in size
# Details: HTR2A-CHO cells, calcium flux fluorescence, agonist mode; series mostly up to 76.8 µM; activation: at the top concentration
# Description: National Center for Advancing Translational Sciences [NCATS]
# Division of Preclinical Innovation [DPI]
# U.S. Environmental Protection Agency [EPA]
# National Institutes of Environmental Health Sciences [NIEHS]
# National Toxicology Program [NTP]
# U.S. Food and Drug Administration [FDA]
# The HTR2A receptor is a subtype of the 5-HT2 receptor that belongs to the serotonin receptor family and is a G protein-coupled receptor (GPCR). The HTR2A-CHO cell line stably expressing human 5-hydroxytryptamine receptor 2A (HTR2A) can be used for screening agonists of interactions between 5-HT2 and its ligands. The HTR2A-CHO calcium flux assay is a homogeneous fluorescence-based assay for detecting the intracellular calcium level using FDSS kinetic plate reader system.
# HTR2A-CHO cells were dispensed at 2000 cells/3uL/well in 1536-well black-clear bottom plates using a Multidrop Dispenser. After the assay plates were incubated at a 37 C/5% CO2 incubator for 18 h, 3 uL of Dye Loading Buffer was transferred to the assay plate by a Flying Reagent Dispenser. The assay plates were incubated at 37 C for 1h. For agonist mode, 23 nL of compounds dissolved in DMSO, positive controls or DMSO only was transferred to the assay plate by a pin tool. The fluorescence intensity in the plates was measured using FDSS 7000EX kinetic plate reader for 2 min at 1 sec intervals.
# % is scaled to controls: 0 for no effect and ±100 for the full control effect; potency is read from the fitted curve at half-maximal effect.
# Sequence of 5-hydroxytryptamine receptor 2A (Homo sapiens) (P28223 whole entry, looked up): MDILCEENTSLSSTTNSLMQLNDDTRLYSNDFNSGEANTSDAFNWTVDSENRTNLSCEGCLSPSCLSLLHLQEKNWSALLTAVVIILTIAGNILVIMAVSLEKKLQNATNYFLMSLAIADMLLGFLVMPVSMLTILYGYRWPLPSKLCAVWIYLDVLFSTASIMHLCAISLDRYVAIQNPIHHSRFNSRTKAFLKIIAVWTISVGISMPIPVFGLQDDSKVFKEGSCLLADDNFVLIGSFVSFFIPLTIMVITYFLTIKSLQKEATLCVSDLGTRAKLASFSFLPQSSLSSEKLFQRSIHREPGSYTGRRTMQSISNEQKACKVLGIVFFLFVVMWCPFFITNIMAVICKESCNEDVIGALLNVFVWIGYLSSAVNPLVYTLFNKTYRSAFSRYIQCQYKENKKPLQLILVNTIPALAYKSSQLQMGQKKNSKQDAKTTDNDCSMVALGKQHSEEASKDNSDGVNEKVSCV
Compound,activation,Potency
CCCCCCOC(=O)CCC,-4.45% (inactive),–
C=CCOC(=O)/C=C\C(=O)OCC=C,1.68% (inactive),–
O=C(O)CCC(=O)OC[C@@H](NC(=O)C(Cl)Cl)[C@H](O)c1ccc([N+](=O)[O-])cc1,16.7% [at 35.6 µM] (inactive),–
S=c1[nH][nH]c(=S)s1,-0.238% (inactive),–
C[C@@H](CN1CC(=O)NC(=O)C1)N1CC(=O)NC(=O)C1,3.24% [at 35.6 µM] (inactive),–
C[C@H]1NCc2cc(-c3ccc4c(=O)c(C(=O)O)cn(C5CC5)c4c3OC(F)F)ccc21,-1.89% [at 15.9 µM] (inactive),–
CCOC(=O)c1c(N)sc2c1CCN(Cc1ccccc1)C2,8.12% [at 35.6 µM] (inactive),–
NCCS,0.293% [at 35.6 µM] (inactive),–
CCCCc1nc2cccnc2n1Cc1ccc(-c2ccccc2-c2nnn[nH]2)cc1,-10.5% (inactive),–
ICCc1ccccc1,-0.921% (inactive),–
FC(F)OC(Cl)C(F)(F)F (stereo not given),1.75% (inactive),–
CCOC(=O)COc1cc(-n2ncc(C(F)(F)F)c(C)c2=O)c(F)cc1Cl,-2.43% (inactive),–
CCCCCCCCCCCCSC,-0.0494% (inactive),–
N#Cc1ccc(C(=O)O)cc1,0.834% (inactive),–
CCN1CCCC1CNC(=O)c1cc(S(=O)(=O)CC)c(N)cc1OC (stereo not given),3.75% [at 35.6 µM] (inactive),–
CC/C=C\CCOC(C)=O,2.29% (inactive),–
N#C[C@@H]1CC(F)(F)CN1C(=O)CNC1CC2CCC(C1)N2c1ncccn1 (stereo not given in full),-0.56% (inactive),–
CCCCC(CC)CN (stereo not given),4.45% (inactive),–
Cc1c(C)c2c(c(C)c1OC(=O)CCC(=O)OCCO)CC[C@@](C)(CCC[C@H](C)CCC[C@H](C)CCCC(C)C)O2,-10.7% [at 35.6 µM] (inactive),–
CC=C(Cl)Cl,3.57% (inactive),–

Compound,activation,Potency
COc1c(Br)cc(Br)c(C)c1Br,-6.47% (inactive),–
C/C=C(/C(=C/C)c1ccc(OC(C)=O)cc1)c1ccc(OC(C)=O)cc1,5.5% [at 35.6 µM] (inactive),–
CCC1(C)C(=O)N(Cl)C(=O)N1Cl (stereo not given),-0.139% (inactive),–
Nc1ccc(S(=O)(=O)Nc2ccccc2)cc1,-21.3% [at 35.6 µM] (inactive),–
CCC(C)(CCCC(C)C)OC(C)=O (stereo not given),2.56% (inactive),–
CCCCCCCC/C=C\CCCCCCCC(=O)OC,-0.0905% (inactive),–
CNC(=O)CN(CCN(CCN(CC(=O)[O-])CC(=O)NC)CC(=O)[O-])CC(=O)[O-].O.[Gd+3],-0.33% [at 35.6 µM] (inactive),–
COc1cc(C(=O)NCCCCCC(=O)O)cc(OC)c1OC,-0.167% [at 35.6 µM] (inactive),–
CC(COC(C)(C)C)OCCCO (stereo not given),-2.99% (inactive),–
CCCCCCCCCCCCCCNCCO,–,23.9 µM (active)
CC(=O)O[C@@H]1CC2CCC1(C)C2(C)C (stereo not given in full),-1.08% (inactive),–
O=C(O)c1cc(N=Nc2ccc([N+](=O)[O-])cc2)ccc1O,6.75% (inactive),–
CCOCCOCCOC(C)=O,-3.04% (inactive),–
CCOC(=O)[C@H](CCc1ccccc1)N[C@@H](C)C(=O)N(CC(=O)O)C1Cc2ccccc2C1,2.18% [at 35.6 µM] (inactive),–
CCCCCCCCN1CCCC1=O,-0.805% (inactive),–
CCC(=O)CC(C)CC (stereo not given),6.03% [at 0.292 µM] (inactive),–
CCCCCC(=O)OCCc1ccccc1,-6.25% (inactive),–
CN(C)CCc1c[nH]c2ccc(C[C@H]3COC(=O)N3)cc12,–,8.49 µM (active)
CC(C)(C#N)Nc1nc(Cl)nc(NC2CC2)n1,1.21% (inactive),–
CC(=O)Nc1cccc(C)c1,-1.4% (inactive),–

# From PubChem BioAssay (Tox21)
